Experimental data from PubChem BioAssay (Tox21).
A number with no mark means an inactive call. Active and inactive are the calls of the source. Calls come from the whole dose curve; as a rule, active = well fitted curve in the direction sought with a large enough effect in the repeat runs; inconclusive = weak or mixed curves; inactive = flat fitted curve, though single readings scatter.

assay: qHTS assay to test for compound auto fluorescence at 590 nm (red) in HepG2 cell free culture (AID 720684); conditions: cell-free medium autofluorescence, red 540/590 nm; series mostly up to 91.3 µM; fluorescence, % of Rose Bengal: at the top concentration
Source text: U.S. Tox21 Program National Center for Advancing Translational Sciences [NCATS] NIH Chemical Genomics Center [NCGC] U.S. Environmental Protection Agency [EPA] National Institutes of Environmental Health Sciences [NIEHS] National Toxicology Program [NTP] U.S. Food and Drug Administration [FDA] Tox21 Assay Overview: Compound auto fluorescence often interferes with screening of the compound library against various biological targets and signaling pathways. Some of these compounds may have fluorophoric properties. Such properties may interfere with the assay outputs resulting in false positives and/or negatives. To decrease such complications and ensure the compound activities are relevant in terms of biological response, the Tox21 10K compound library was screened for auto fluorescence. From the fluorophores used as reporter signals in our screening assays, the auto fluorescence equivalencies of compounds against three fluorophores have been evaluated: Triamterene, Fluorescein and Rose Bengal sodium for blue, green and red fluorescence, respectively. The fluorescence intensities were measured using Excitation/Emission wavelengths at 405/460nm, 485/535nm and 540/590nm for blue, green and red labels, respectively. This assay includes the red fluorescence data.
Tox21 Assay Protocol Summary: 5 uL of culture medium (MEM containing 10% FBS) per well was dispensed into black wall/clear bottom 1536-well plates using a Multidrop Combi Dispenser (ThermoFisher Scientific, Waltham, MA). After 23 nL compound or DMSO vehicle was transferred into assay plate by a pintool work station (Kalypsys, San Diego, CA), fluorescence intensities in the assay plates were measured by an Envision (PerkinElmer, Shelton, CT) plate reader using three labels for measuring blue, green and red fluorescence at […] 460, 535 and 590nm respectively.
% is set by controls: 0 for no effect and ±100 for the full control effect.

**Q.** With COc1cc(S(=O)(=O)Nc2ccccc2)c(OC)cc1N as the compound, how does the “fluorescence, % of Rose Bengal” value read?
**A.** Its value is -0.0265%.

**Q.** With O=C(O)CCC(=O)c1ccc(-c2ccccc2)cc1 as the compound, how does the fluorescence, % of Rose Bengal read?
**A.** The fluorescence, % of Rose Bengal was -0.0571% [at 18.6 µM].

**Q.** With CCCCCCCC(=O)OCCCCCC as the compound, how does the “fluorescence, % of Rose Bengal” value read?
**A.** Its value is -0.0615%.

**Q.** Which “fluorescence, % of Rose Bengal” value does the source give for CC(=O)c1ccc[nH]1 here?
**A.** Its value is 0.319%.

**Q.** For CC1CCCC(=O)C1=O (stereo not given), which “fluorescence, % of Rose Bengal” value is on record?
**A.** The value was 0.051%.

**Q.** Which “fluorescence, % of Rose Bengal” value does the source give for CC(C)N(C)C here?
**A.** Its value is -0.0841%.

**Q.** For O=C(Nc1ccc(C(=O)O)c(O)c1)c1ccccc1, which “fluorescence, % of Rose Bengal” value is on record?
**A.** Its value is 0.191% [at 46 µM].

**Q.** For CC(=O)OCC1=C(C(=O)O)N2C(=O)[C@@H](NC(=O)CSc3ccncc3)[C@H]2SC1, which “fluorescence, % of Rose Bengal” value is on record?
**A.** The value was -0.298% [at 46 µM].

**Q.** For Cc1cc([N+](=O)[O-])ccc1N, which “fluorescence, % of Rose Bengal” value is on record?
**A.** The value was 0.0197%.

**Q.** Which “fluorescence, % of Rose Bengal” value does the source give for COc1ccc(C)cc1 here?
**A.** Its value is -0.302%.

**Q.** For COc1cc(NS(=O)(=O)c2ccc(N)cc2)nc(C)n1, which “fluorescence, % of Rose Bengal” value is on record?
**A.** Its value is -0.145% [at 46 µM].

**Q.** Which “fluorescence, % of Rose Bengal” value does the source give for Cc1cc(CCC(=O)OCCOCCOCCOC(=O)CCc2cc(C)c(O)c(C(C)(C)C)c2)cc(C(C)(C)C)c1O here?
**A.** Its value is -0.309%.

**Q.** For COc1cc(NCc2ccc3nc(N)nc(N)c3c2C)cc(OC)c1OC, which “fluorescence, % of Rose Bengal” value is on record?
**A.** The value was 0.0198% [at 46 µM].

**Q.** With CC(C)(C)C1(CCc2ccc(Cl)cc2)CO1 (stereo not given) as the compound, how does the “fluorescence, % of Rose Bengal” value read?
**A.** The value was -0.135%.

**Q.** For Cc1c[nH]c2ccccc12, which “fluorescence, % of Rose Bengal” value is on record?
**A.** Its value is -0.0278% [at 46 µM].

**Q.** Which “fluorescence, % of Rose Bengal” value does the source give for CN1CCCN(C(c2ccccc2)c2ccc(Cl)cc2)CC1 (stereo not given) here?
**A.** Its value is -0.217% [at 46 µM].

**Q.** Which “fluorescence, % of Rose Bengal” value does the source give for CCSC(=O)N(CC)CC here?
**A.** Its value is 0.0241%.

**Q.** Which “fluorescence, % of Rose Bengal” value does the source give for CCC(CO)(CO)[N+](=O)[O-] here?
**A.** The value was 0.0511%.

**Q.** With CC(C)N=C=NC(C)C as the compound, how does the “fluorescence, % of Rose Bengal” value read?
**A.** The value was -0.0299%.

**Q.** With CCCCOC(=O)CCCCC(=O)OCCCC as the compound, how does the “fluorescence, % of Rose Bengal” value read?
**A.** The value was 0.0089%.

**Q.** With CC(=O)OCC(C)C as the compound, how does the “fluorescence, % of Rose Bengal” value read?
**A.** Its value is 0.198%.

**Q.** With COc1ccc2nc(S(=O)Cc3ncc(C)c(OC)c3C)[nH]c2c1 (stereo not given) as the compound, how does the outcome read?
**A.** Its outcome is “inactive”.

**Q.** Which “fluorescence, % of Rose Bengal” value does the source give for Cc1cccc2sc(N)nc12 here?
**A.** The value was 0.0126% [at 95.7 µM].

**Q.** With BrC(Br)C(Br)Br as the compound, how does the “fluorescence, % of Rose Bengal” value read?
**A.** Its value is -0.325%.

**Q.** For COC(CC(C)CCCC(C)(C)O)OC (stereo not given), which “fluorescence, % of Rose Bengal” value is on record?
**A.** Its value is -0.101%.

**Q.** Which “fluorescence, % of Rose Bengal” value does the source give for O=C(O)CO here?
**A.** The value was -0.296%.

**Q.** For CC(=O)OCCC1CCCCC1, which “fluorescence, % of Rose Bengal” value is on record?
**A.** The value was -0.281%.

**Q.** For CCCCCCCCCCCCCOS(=O)(=O)O, which “fluorescence, % of Rose Bengal” value is on record?
**A.** The value was 0.0088%.

**Q.** Which outcome does the source give for Nc1ccn([C@H]2CS[C@@H](CO)O2)c(=O)n1 here?
**A.** Its outcome is “inactive”.

**Q.** With FC(F)(F)C(F)(F)C(F)(F)C(F)(F)CCI as the compound, how does the “fluorescence, % of Rose Bengal” value read?
**A.** The value was -0.0649% [at 46 µM].

**Q.** Which “fluorescence, % of Rose Bengal” value does the source give for CCC(CO)(CO)CO here?
**A.** Its value is 0.0569% [at 95.7 µM].

**Q.** Which “fluorescence, % of Rose Bengal” value does the source give for Cc1ccc2nc(N)[nH]c(=O)c2c1Sc1ccncc1 here?
**A.** The value was 0.419% [at 46 µM].

**Q.** Which “fluorescence, % of Rose Bengal” value does the source give for C/C(C=O)=C\c1ccccc1 here?
**A.** The value was 0.181%.

**Q.** For O=C(O)c1cccc(C[C@@H]2COc3ccc(OCc4nc5cc(F)ccc5s4)cc3[C@@H]2O)c1, which “fluorescence, % of Rose Bengal” value is on record?
**A.** Its value is 0.103%.

**Q.** Which “fluorescence, % of Rose Bengal” value does the source give for CCN(CC)C(=O)/C(C#N)=C/c1cc(O)c(O)c([N+](=O)[O-])c1 here?
**A.** The value was -0.525% [at 46 µM].

**Q.** Which “fluorescence, % of Rose Bengal” value does the source give for O=c1[nH]c2cc(C(F)(F)F)c(N3CCOCC3)cc2n(CP(=O)(O)O)c1=O here?
**A.** Its value is 0.014% [at 46 µM].

**Q.** Which “fluorescence, % of Rose Bengal” value does the source give for Nc1c(Cl)cc(Cl)cc1[N+](=O)[O-] here?
**A.** The value was 0.06%.

**Q.** With CCOC(=O)c1c(N)sc2c1CCN(Cc1ccccc1)C2 as the compound, how does the “fluorescence, % of Rose Bengal” value read?
**A.** Its value is -0.35% [at 46 µM].

**Q.** For CC(C)C(O)C(C)(C)CO (stereo not given), which “fluorescence, % of Rose Bengal” value is on record?
**A.** The value was -0.265% [at 95.7 µM].

**Q.** Which “fluorescence, % of Rose Bengal” value does the source give for CN1C(CSCC(F)(F)F)Nc2cc(Cl)c(S(N)(=O)=O)cc2S1(=O)=O (stereo not given) here?
**A.** The value was -0.0616% [at 46 µM].
